Experimental findings from PubChem BioAssay AID1030 (National Center for Advancing Translational Sciences (NCATS), 2008) are described below.

Screen size: about 220,000 compounds; about 16,000 (7.3%) were called active. Inconclusive results (about 25%) are left out. The list comes from a sample in which actives are over-represented; it also holds similar structures and randomly drawn compounds. Where a call stands in place of a potency, no number is given. A number with no mark means an inactive call. Calls come from the whole dose curve; as a rule, active = well fitted inhibition curve with a large enough effect (not every such curve was filed as active); inconclusive = small, poorly fitted or top-dose-only effect, or another doubt; inactive = no such curve, though single readings can be large or run the other way.
Potency is the fitted concentration of half-maximal effect.

Chain of Aldehyde dehydrogenase 1A1 (Homo sapiens) (P00352 whole entry, looked up): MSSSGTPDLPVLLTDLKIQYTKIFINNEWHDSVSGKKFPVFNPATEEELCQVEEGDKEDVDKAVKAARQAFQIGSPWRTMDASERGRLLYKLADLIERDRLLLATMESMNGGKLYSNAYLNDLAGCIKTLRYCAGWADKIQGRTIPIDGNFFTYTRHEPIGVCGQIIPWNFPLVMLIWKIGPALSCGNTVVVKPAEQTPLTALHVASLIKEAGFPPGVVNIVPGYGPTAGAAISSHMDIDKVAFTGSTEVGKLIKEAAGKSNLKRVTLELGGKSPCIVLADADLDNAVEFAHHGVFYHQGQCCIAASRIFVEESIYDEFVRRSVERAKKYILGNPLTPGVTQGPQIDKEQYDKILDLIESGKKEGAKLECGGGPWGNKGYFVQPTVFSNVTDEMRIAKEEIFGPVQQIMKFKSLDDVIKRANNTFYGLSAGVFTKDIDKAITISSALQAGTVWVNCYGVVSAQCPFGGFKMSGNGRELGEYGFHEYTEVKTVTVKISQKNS

This assay has as its target Aldehyde dehydrogenase 1A1 (Homo sapiens) (UniProt P00352). The assay can be described thus: qHTS Assay for Inhibitors of Aldehyde Dehydrogenase 1 (ALDH1A1). Conditions: Purified ALDH1A1, NADH fluorescence, propionaldehyde substrate; series mostly up to 75.3 µM.
As to `CCN1CCN(c2ccc(NC(=O)c3cnccn3)cc2)CC1`, the Potency entry was “inactive”.
Still for that read-out and setting: the value for `Cc1nnsc1C(=O)N/N=C/c1cccc(C(F)(F)F)c1` was “inactive”.
`Cc1ccc(C2NC(=S)NC3=C2N2CCC3CC2)cc1` (configuration not stated): the Potency was 8.91 µM (active).
Same read-out and setting: the value for `CCOc1ccc(CN2CCN(Cc3ccc(C)o3)CC2CCO)cc1` (configuration not stated) was “inactive”; that for `CCc1nnc(NC(=O)CCCSc2nc3ccccc3[nH]2)s1` was “inactive”.
For `Cc1nnc(SCC2=C(C(=O)O)N3C(=O)C(NC(=O)Cn4nc(C)c(Cl)c4C)C3SC2)s1` (configuration not stated), the Potency entry is “inactive”.
For the molecule `C=CCn1c2ccccc2c2nnc(SC(CC)C(=O)Nc3nc(C)c(C(=O)OCC)s3)nc21` (configuration not stated), the Potency result was “inactive”.
On the same count and under the same terms, the value for `O=C(CSc1cccc[n+]1[O-])NCCCc1ccccc1` was “inactive”; that for `Cc1ccc(-n2c(N)c(C(=O)N3CCOCC3)sc2=S)c(C)c1` was 10 µM (active).
For the molecule `CN(CC(=O)NC1CCCC1)S(=O)(=O)c1cnc[nH]1`, the Potency result was “inactive”.
As to `O=C(COC(=O)CNC(=O)c1ccco1)Nc1ccc(F)cc1`, the Potency entry is “inactive”.
On to `Cc1cc(Cl)ccc1OCc1nc(-c2ccncc2)no1`, for which the Potency entry is “inactive”.
Take `COCCN(C(=O)CCC(=O)Nc1nccs1)C(C(=O)NC(C)(C)C)c1ccc(Cl)cc1` (configuration not stated): the Potency entry was “inactive”.
As for `CC(C)(C)C(=O)/C(C#N)=C/c1ccc(O)cc1`, the Potency was 1.58 µM (active).
`Cc1[nH]c2ccccc2c1-c1ccc(Cl)nn1`: the Potency result was “inactive”.
For `CCOC(=O)C(C)n1nc(-c2ccccc2)c2ccccc2c1=O` (configuration not stated), the Potency entry is “inactive”.
Regarding `O=C(c1cccc(S(=O)(=O)N2CCCC2)c1)N(Cc1ccco1)C1CCS(=O)(=O)C1` (configuration not stated), the Potency entry was “inactive”.
As for `COc1ccccc1N1CCN(CCCCOc2ccc(F)cc2)CC1`, the Potency was 25.1 µM (active).
For `COc1ccc(C(=O)NC(=S)Nc2ccc(N3CCCC3)cc2)cc1OC`, the Potency is 3.55 µM (active).
The same measure, in the same setting: the value for `O=C(CNC1CCCCC1)NCC1(c2ccccc2)CCCC1` was “inactive”; that for `CCOc1cc(C(=S)N2CCOCC2)ccc1O` was 8.91 µM (active); that for `CN1CCN(NC(=O)c2ccc(S(=O)(=O)N3CCCCCC3)cc2)CC1` was “inactive”.
Still for that read-out and setting: the same measure for `COc1ccc(NS(=O)(=O)c2ccc(NC(=S)NC(=O)/C=C/c3ccc(C)cc3)cc2)nn1`: “inactive”.
In the case of `CCCC(O)(CCC)C(=O)NN(C(=O)CCl)c1cccc(C)c1`, the Potency is 39.8 µM (active).
Consider `COc1cccc(OC)c1C(=O)Nc1ccc(Cc2ccncc2)cc1`, for which the Potency entry is “inactive”.
For the molecule `CCc1ccccc1NC(=S)N(CCN1CCCCCC1)Cc1ccco1`, the Potency result was “inactive”.
As to `Nc1ncnc(Nc2cccc(Cl)c2Cl)n1`, the Potency entry was “inactive”.
The same measure, in the same setting: the value for `CN(C)C(=O)N1CCNCC1` was “inactive”.
Regarding `Cc1cc(C)n(C(=O)c2ccc(S(=O)(=O)N3CCCC3)cc2)n1`, the Potency entry was “inactive”.
Take `Cc1cc(C(=O)NNS(=O)(=O)c2ccccc2C(F)(F)F)nn1C(C)(C)C`: the Potency result is “inactive”.
For `O=C(COc1ccc(NC(=O)c2ccccc2[N+](=O)[O-])cc1)c1ccc(F)cc1`, the Potency result is “inactive”.
Still for that read-out and setting: the same measure for `CC(C)CCN1CCN(Cc2cn[nH]c2C2CCCCC2)CC1CCO` (configuration not stated): “inactive”; for `Cc1ccc(-n2c(C)cc(/C=C(\C#N)C(=O)NCC3CCCO3)c2C)cc1` (configuration not stated): 3.16 µM (active); for `Cc1ccc(C(=O)O)cc1NC(=O)c1ccc(Cn2nc(C)c(Cl)c2C)o1`: “inactive”.
Same read-out and setting: the same measure for `CN(C)c1nnnn1-c1ccc(Cl)cc1`: “inactive”.
Regarding `Cc1cc(O)c(NC(=O)c2ccc(C)c([N+](=O)[O-])c2)cc1C`, the Potency result is “inactive”.
On the same count and under the same terms, the value for `O=C(O)c1ccc(Cl)c(S(=O)(=O)Nc2ccccc2Cl)c1` was “inactive”.
For `Cc1noc(C)c1S(=O)(=O)Nc1ccc(C(=O)N2CCN(c3ccc(F)cc3)CC2)cc1`, the Potency result was “inactive”.
On the same count and under the same terms, the same measure for `CCCCN(CC)CCNC(=O)c1[nH]c(C)c(C(C)=O)c1C`: 10 µM (active).
In the case of `CCCc1cc(-c2n[nH]c(=S)n2Cc2ccccc2)cs1`, the Potency was 7.94 µM (active).
Take `O=c1cnnc(Nc2ccccc2F)[nH]1`: the Potency result was “inactive”.
For `Nc1c(Cl)cc(S(N)(=O)=O)cc1S(N)(=O)=O`, the Potency entry is “inactive”.
For `COC(=O)C1(C(C)=O)CC2=CC[C@H]3C(=O)N(c4ccccc4)C(=O)[C@H]3[C@@H]2Cc2ccccc2[C@@H]1C[N+](=O)[O-]` (some centres not stated), the Potency result is “inactive”.
Take `COc1ccc(C(=O)OCC(=O)NCC2CCCCC2)cc1S(=O)(=O)N1CCCc2ccccc21`: the Potency was 20 µM (active).
With `CCCCCCCCCCCCC(NC(C)=O)(C(=O)OCC)C(=O)OCC`, the Potency result was “inactive”.
For the molecule `N#Cc1c(NC(=O)CSc2nc3ccccc3c(=O)n2Cc2ccco2)sc2c1CCCC2`, the Potency was 25.1 µM (active).
`CCOC(=O)N1CCN(Cc2nc3c(c(=O)n(C)c(=O)n3C)n2Cc2ccccc2)CC1`: the Potency was 0.126 µM (active).
Consider `CC(C(=O)N=Nc1c(O)n(C)c2ccc(Br)cc12)n1cnc2ccccc2c1=O` (configuration not stated), for which the Potency result was “inactive”.
With `O=C(CN1CCN(c2ccccc2F)CC1)c1ccc2c(c1)OCO2`, the Potency is 14.1 µM (active).
For the molecule `CC(C)(C)N(CC#CCC(O)(c1ccccc1)C1CCCC1)CCO` (configuration not stated), the Potency result is “inactive”.
As to `COc1ccc(C(=O)NNS(=O)(=O)c2ccc(C)cc2)cc1`, the Potency result was “inactive”.
Take `COc1ccc(-n2nnnc2SCC(=O)NCc2cccs2)cc1`: the Potency result is “inactive”.
On to `COCCNC(=O)C(OC(=O)c1cccs1)c1ccc(F)cc1` (configuration not stated), for which the Potency entry is “inactive”.
As to `C=CCn1c(Oc2ccc(C(=O)OC)cc2)nc2c1c(=O)n(C)c(=O)n2C`, the Potency result was “inactive”.
Turning to `CCOc1ccc2nc(/N=C/c3nc(-c4ccccc4)oc3O)sc2c1`, the Potency entry was “inactive”.
With `COCCCNC(NC(=O)c1ccc(OC)cc1)C(Cl)(Cl)Cl` (configuration not stated), the Potency entry is “inactive”.
`COc1ccc(CC(=O)NCc2nnc(SCC(=O)Nc3ncc(C)s3)n2C)cc1`: the Potency entry was “inactive”.
In the case of `CN(C)S(=O)(=O)c1cccc(NC(=O)COC(=O)c2cc(=O)[nH]c(=O)[nH]2)c1`, the Potency result is “inactive”.
Same read-out and setting: the value for `CC(=O)Cn1ncc(N2CCOCC2)c(Br)c1=O` was “inactive”; that for `CCSc1nc(C)c(CCOc2cccc(C)c2)c(=O)[nH]1` was “inactive”; that for `CN(C)c1ccc(C=NCCc2ccc(S(N)(=O)=O)cc2)cc1` was 0.708 µM (active).
With `CC(OC(=O)c1ccccc1OCc1ccc(Cl)cc1)C(N)=O` (configuration not stated), the Potency result was “inactive”.
Take `C=C(C(C)=O)C(O)c1ccc([N+](=O)[O-])cc1` (configuration not stated): the Potency entry was “inactive”.
As to `CCN(C(=O)CSc1nc2ccccc2n1CC)C1CCS(=O)(=O)C1` (configuration not stated), the Potency result was “inactive”.
In the case of `Cc1ccc(NC(=O)CN2CCC(C(N)=O)CC2)cc1[N+](=O)[O-]`, the Potency result was “inactive”.
Turning to `CCCC1NC(=S)NC(C)=C1C(C)=O` (configuration not stated), the Potency entry was “inactive”.
Same read-out and setting: the same measure for `Cc1ccc(C(=O)COC(=O)CCCC(=O)NC2CCCCC2)cc1[N+](=O)[O-]`: “inactive”; for `CCOc1ccc2sc(NS(=O)(=O)c3ccc(N)cc3)nc2c1`: “inactive”; for `O=C(c1cn2ccccc2n1)N1CCc2c([nH]c3ccccc23)C1c1ccccn1` (configuration not stated): “inactive”.
For `CCCCn1c(N)c(N2CCOCC2)c(=O)n(CC(=O)NCCc2ccccc2)c1=O`, the Potency result is “inactive”.
Same read-out and setting: the same measure for `N#CC1=C(N)OC2=C(C(=O)CCC2)C1C1CC=CCC1` (configuration not stated): 10 µM (active); for `Cc1ccc(-c2nnn(CC(=O)N(Cc3ccco3)C(C(=O)NC(C)(C)C)c3ccncc3)n2)o1` (configuration not stated): “inactive”; for `COc1ccc(/C(N)=N/OC(=O)CCCc2ccccc2)cc1`: “inactive”.
As to `COc1cc(C2CC(=O)N3CN(Cc4ccccc4)CSC3=C2C#N)ccc1OCc1ccccc1` (configuration not stated), the Potency was 10 µM (active).
Same read-out and setting: the same measure for `Nc1c(C(=O)O)cnn1-c1ccccc1`: “inactive”; for `CCn1cc(C(=O)Nc2cc(C)ccc2C)c(=O)c2ccc(C)nc21`: “inactive”.
Regarding `CC(N)(C(=O)O)c1ccc(-c2nn[nH]n2)cc1` (configuration not stated), the Potency result is “inactive”.
Turning to `COC(=O)c1ccc(OCC(O)CN(CCO)CC(O)Cn2ccc3ccccc32)cc1` (configuration not stated), the Potency entry was “inactive”.
The same measure, in the same setting: the value for `CCCC[C@@H]1C[C@H]1C(NC(=O)c1ccco1)c1ccc(C(=O)OC)cc1` (some centres not stated) was 22.4 µM (active).
In the case of `CCOC(=O)C1C/C(=C\C(C)=O)c2cccc(C(F)(F)F)c2O1` (configuration not stated), the Potency result is “inactive”.
On the same count and under the same terms, the same measure for `CCOC(=O)c1ccc(COC(=O)c2cc(=O)[nH]c3ccccc23)o1`: “inactive”; for `COC(=O)C(C)C1Sc2ccccc2NC1=O` (configuration not stated): “inactive”.
In the case of `COc1cc(OC)c(C(=O)N2CCCC2)cc1OC`, the Potency entry is “inactive”.
Regarding `NC(=O)c1nnsc1-c1ccc(-c2snnc2C(N)=O)cc1`, the Potency entry was “inactive”.
Turning to `CCOC(=O)Cn1c(=O)oc2cc(S(=O)(=O)NCC3CCCO3)ccc21` (configuration not stated), the Potency result was “inactive”.
For the molecule `CCN(CC)CC1(O)CCN(C(=O)c2ccc(Cl)c(Cl)c2)CC1`, the Potency result was “inactive”.
On the same count and under the same terms, the value for `Cc1cc(C)nc(NC(=O)/C=C/c2ccc(Cl)cc2)n1` was “inactive”; that for `Cc1ccc(-c2nc(C)sc2CC(=O)OCC(=O)Nc2c(F)cccc2F)cc1` was “inactive”.
Consider `O=C1Nc2ccc(Br)cc2/C1=N/N=C/C1=C(N2CCOCC2)C(=C\c2ccccc2)/CC1`, for which the Potency is 8.91 µM (active).
In the case of `O=C(Nn1cnnc1)c1ccc([N+](=O)[O-])cc1`, the Potency entry is “inactive”.
In the case of `O=C(Nc1nnc(Cc2ccc(Cl)cc2)s1)c1cccnc1`, the Potency result was “inactive”.
On to `COc1ccc(-c2[nH]ncc2CN(Cc2nccn2C)C(C)C)cc1F`, for which the Potency result was “inactive”.
For the molecule `O=C(CSc1nnc(-c2ccco2)n1-c1ccccc1)NCCc1ccccc1`, the Potency entry was “inactive”.
In the case of `COCCCNC(=S)N1CCCC(c2nc3cc(C)c(C)cc3[nH]2)C1` (configuration not stated), the Potency entry was “inactive”.
Regarding `CCSc1nnc(NC(=O)Cc2ccccc2OC)s1`, the Potency entry was “inactive”.
For `[O-][n+]1onc2c1CCc1[nH]c(-c3ccccc3)nc1-2`, the Potency entry was “inactive”.
For the molecule `NC(=O)c1ccsc1NC(=O)c1ccco1`, the Potency is 25.1 µM (active).
In the case of `Cn1nccc1NC(=O)CC(CC(=O)O)c1ccccc1` (configuration not stated), the Potency entry was “inactive”.
Regarding `CCCCS(=O)(=O)N1C2=NC(C(=O)OC)=C(C(=O)OC)[C@@H]3N(Cc4ccccc4)c4ccccc4[C@]23C[C@H]1C(=O)OC`, the activity, negative = inhibition was 1.36% [at 13.5 µM].
For the molecule `CCN(CC)CCNC(=O)c1ccc(NS(=O)(=O)c2ccc3c(c2)OCCO3)cc1`, the Potency result is “inactive”.
`O=C(CC1CCCCC1)Nc1c2c(nn1-c1ccc(F)cc1)CS(=O)(=O)C2`: the Potency was 7.94 µM (active).
Turning to `O=C(Nc1ccc(N2CCOCC2)cc1)c1ccc(-c2ccccc2[N+](=O)[O-])o1`, the Potency result is “inactive”.
